# Reference: PubChem BioAssay (NCATS)
# Where “and” joins values, the source holds several entries; their conditions need not be identical. Equal values may be shown once. Records with an inconclusive call do not appear. Where a call stands in place of a potency, no number is given. A number with no mark means an inactive call. Calls of active or inactive are those of the source. Calls come from the whole dose curve; as a rule, active = well fitted curve in the direction sought with a large enough effect; inconclusive = small, poorly fitted or top-dose-only effect, or another doubt; inactive = no such curve, though single readings can be large; an effect the other way counts as inactive or inconclusive.
# Target: Cytochrome P450 3A7 (Homo sapiens) (UniProt P24462)
# Test: Cytochrome P450 family 3 subfamily A member 7 (CYP3A7) small molecule antagonists: luciferase biochemical qHTS assay (AID 1963596); note: nearly all actives have a fitted effect of over 40% in size
# Conditions: P450-Glo CYP3A7 enzyme luminescence, 1 h; series mostly up to 57.4 µM
# How it was run: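 Compounds were screened in qHTS format for interference with CYP3A7 turnover of a proluciferin substrate. Reactions ran 1 h at room temperature after NADPH regeneration solution was added, then luciferin product was detected by luminescence.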
# Sequence of Cytochrome P450 3A7 (Homo sapiens) (P24462 whole entry, looked up): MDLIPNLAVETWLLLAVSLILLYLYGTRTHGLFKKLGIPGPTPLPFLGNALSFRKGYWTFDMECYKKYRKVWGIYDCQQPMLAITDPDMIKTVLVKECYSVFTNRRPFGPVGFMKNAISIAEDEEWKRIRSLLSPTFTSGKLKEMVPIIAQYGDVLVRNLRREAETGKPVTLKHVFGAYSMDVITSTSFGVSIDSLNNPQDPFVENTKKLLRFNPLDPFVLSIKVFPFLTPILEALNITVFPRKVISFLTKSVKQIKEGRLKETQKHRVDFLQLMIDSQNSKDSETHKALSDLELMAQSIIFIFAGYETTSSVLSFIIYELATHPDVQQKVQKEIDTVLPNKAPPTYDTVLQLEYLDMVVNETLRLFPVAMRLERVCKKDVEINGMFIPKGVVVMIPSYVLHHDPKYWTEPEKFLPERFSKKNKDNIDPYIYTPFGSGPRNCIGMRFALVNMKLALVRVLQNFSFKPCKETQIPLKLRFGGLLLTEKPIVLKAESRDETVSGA
row,SMILES,Potency
1,CCCN(CCC)CCc1cccc2c1CC(=O)N2,inactive
2,COCCc1ccccn1,inactive
3,CCCC(=O)O[C@]1(C(=O)CO)CC[C@H]2[C@@H]3CCC4=CC(=O)CC[C@]4(C)[C@H]3[C@@H](O)C[C@@]21C,inactive
4,CCCCCCCCCCCCCCCCO,inactive
5,CN=C(N)NC(=O)Nc1c(C)cccc1C,inactive
6,CN1[C@@H]2CC[C@H]1CC(OC(=O)c1c[nH]c3ccccc13)C2 (stereo partly drawn),inactive
7,CCOc1ccc(C(=O)OCCN(CC)CC)cc1,inactive
8,CCN(CC)S(=O)(=O)c1ccc(C(=O)O)cc1,inactive
9,CN(C)C1CCN(C(=O)c2ccc(NC(=O)Nc3ccc(-c4nc(N5CCOCC5)nc(N5CCOCC5)n4)cc3)cc2)CC1,inactive
10,O=c1[nH]cnc2nc[nH]c12,inactive
11,CC[N+](CC)(CC(=O)Nc1c(C)cccc1C)Cc1ccccc1,inactive
12,COc1cc(C=O)ccc1O,inactive
13,NC(=O)CCCCC1CCSS1 (stereo not drawn),inactive
14,COc1ccc(C(=O)NCc2ccc(OCCN(C)C)cc2)cc1OC,inactive
15,Clc1ccc2nsnc2c1NC1=NCCN1,inactive
16,CCCCCCCC(=O)OCC(O)CO (stereo not drawn),inactive
17,CCOc1ccccc1OCC1CNCCO1 (stereo not drawn),inactive
18,OCCc1ccccc1,inactive

# Tested on: not listed separately
# Test: Viability qHTS for spleen associated tyrosine kinase inhibitor (SYKi) drug resistant MV4-11 cells (AID 1963824); note: nearly all actives have a fitted effect of over 35% in size; note: potency is the fitted concentration of half-maximal effect
# Conditions: SYKi-resistant MV4-11 viability, CellTiter-Glo, 72 h; series mostly up to 45 µM
# How it was run: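 SYK inhibitor-resistant MV4-11 AML cells, 500 per well, added to predispensed compounds and incubated 72 hr at 37 C, 5% CO2. Viability measured by CellTiter-Glo luminescence after 10 min at room temperature.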
row,SMILES,Potency
1,COc1nccnc1NS(=O)(=O)c1ccc(N)cc1,inactive
2,COCC(=O)Nc1c(I)c(C(=O)NCC(O)CO)c(I)c(C(=O)N(C)CC(O)CO)c1I (stereo not drawn),inactive
3,O=C(c1ccco1)N1CCNCC1,inactive
4,O=C(O)c1ccc(OCCN2CCCCC2)cc1,inactive
5,OC[C@@H](O)[C@H](O)[C@H](O)[C@@H](O)CO,3350 nM (active)
6,CC(C)(C)NC[C@H](O)COc1nsnc1N1CCOCC1,inactive
7,CC(C(=O)O)c1cccc(Oc2ccccc2)c1 (stereo not drawn),inactive
8,CCN(CC)CCN,inactive
9,COC(=O)c1nc(Cl)c(Cl)nc1N,596 nM (active)
10,CC(C)CCCC(C)N (stereo not drawn),inactive
11,CC(=O)NO,inactive
12,CC(=O)N1C[C@H](O)C[C@H]1C(=O)O,inactive
13,O=C(NCC(=O)N1CCCC1)Nc1ccc2cnccc2c1,8200 nM (active)
14,CCOc1ccccc1C(N)=O,9440 nM (active)
15,C=C(C)C(=O)OCC(O)CO (stereo not drawn),inactive
16,CCCCCCCCCCCCCCCC(=O)O,inactive
17,C[C@H]1O[C@H](O[C@H]2[C@H](O)[C@@H](O)[C@@H](O[C@H]3[C@H](O)[C@@H](O)[C@H](O)O[C@@H]3CO)O[C@@H]2CO)[C@H](O)[C@@H](O)[C@@H]1N[C@H]1C=C(CO)[C@@H](O)[C@H](O)[C@H]1O,inactive
18,CC(=O)N(CC(O)CO)c1c(I)c(C(=O)NCC(O)CO)c(I)c(C(=O)NCC(O)CO)c1I (stereo not drawn),inactive
19,CC(=O)OC(C)C[N+](C)(C)C (stereo not drawn),inactive
20,Nc1c2c(nc3ccccc13)CCCC2O (stereo not drawn),841 nM (active)

row,SMILES,Potency
1,NS(=O)(=O)Cc1noc2ccccc12,inactive
2,CC(=O)c1ccc(OCC(=O)N2CCCCC2)cc1,inactive
3,CCCN(CCC)CCc1cccc2c1CC(=O)N2,inactive
4,COCCc1ccccn1,inactive
5,CCCC(=O)O[C@]1(C(=O)CO)CC[C@H]2[C@@H]3CCC4=CC(=O)CC[C@]4(C)[C@H]3[C@@H](O)C[C@@]21C,inactive
6,CCCCCCCCCCCCCCCCO,inactive
7,CN=C(N)NC(=O)Nc1c(C)cccc1C,inactive
8,CN1[C@@H]2CC[C@H]1CC(OC(=O)c1c[nH]c3ccccc13)C2 (stereo partly drawn),inactive
9,CCOc1ccc(C(=O)OCCN(CC)CC)cc1,inactive
10,CCN(CC)S(=O)(=O)c1ccc(C(=O)O)cc1,inactive
11,CN(C)C1CCN(C(=O)c2ccc(NC(=O)Nc3ccc(-c4nc(N5CCOCC5)nc(N5CCOCC5)n4)cc3)cc2)CC1,18.4 nM (active)
12,O=c1[nH]cnc2nc[nH]c12,inactive
13,CC[N+](CC)(CC(=O)Nc1c(C)cccc1C)Cc1ccccc1,inactive
14,COc1cc(C=O)ccc1O,inactive
15,NC(=O)CCCCC1CCSS1 (stereo not drawn),inactive
16,COc1ccc(C(=O)NCc2ccc(OCCN(C)C)cc2)cc1OC,inactive
17,Clc1ccc2nsnc2c1NC1=NCCN1,inactive
18,CCCCCCCC(=O)OCC(O)CO (stereo not drawn),inactive
19,CCOc1ccccc1OCC1CNCCO1 (stereo not drawn),inactive
20,OCCc1ccccc1,inactive

# Tested on: not listed separately
# Test: Cellular viability qHTS for adrenocortical cancer (ACC) cell line SW-13 (AID 1963989); note: nearly all actives have a fitted effect of over 65% in size; note: potency is the fitted concentration of half-maximal effect;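 for activity (max response): cells grown in serum-free medium with ITS supplement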
# Conditions: SW-13 ACC cells viability, CellTiter-Glo, 48 h; activity (max response): hits give low values
# How it was run: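 IC50 and maximal-response values come from four-parameter logistic fits of titration data. SW-13 cells in serum-free medium received compounds (up to 46 uM final) for 48 h before CellTiter-Glo luminescence.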
SMILES,activity (max response),Potency
COc1nccnc1NS(=O)(=O)c1ccc(N)cc1,1.63%,
COCC(=O)Nc1c(I)c(C(=O)NCC(O)CO)c(I)c(C(=O)N(C)CC(O)CO)c1I (stereo not drawn),-3.53%,
O=C(c1ccco1)N1CCNCC1,-4.62%,
O=C(O)c1ccc(OCCN2CCCCC2)cc1,10.8%,
OC[C@@H](O)[C@H](O)[C@H](O)[C@@H](O)CO,1.26% and 9.11%,
CC(C)(C)NC[C@H](O)COc1nsnc1N1CCOCC1,-5.85%,
CC(C(=O)O)c1cccc(Oc2ccccc2)c1 (stereo not drawn),9.95%,
CCN(CC)CCN,6.69%,
COC(=O)c1nc(Cl)c(Cl)nc1N,,8200 nM (active)
CC(C)CCCC(C)N (stereo not drawn),3.28%,
CC(=O)NO,11.6%,
CC(=O)N1C[C@H](O)C[C@H]1C(=O)O,0.891%,
O=C(NCC(=O)N1CCCC1)Nc1ccc2cnccc2c1,-10.6%,
CCOc1ccccc1C(N)=O,2.11%,
C=C(C)C(=O)OCC(O)CO (stereo not drawn),-4.84%,
CCCCCCCCCCCCCCCC(=O)O,8.9%,
C[C@H]1O[C@H](O[C@H]2[C@H](O)[C@@H](O)[C@@H](O[C@H]3[C@H](O)[C@@H](O)[C@H](O)O[C@@H]3CO)O[C@@H]2CO)[C@H](O)[C@@H](O)[C@@H]1N[C@H]1C=C(CO)[C@@H](O)[C@H](O)[C@H]1O,-2.85%,
CC(=O)N(CC(O)CO)c1c(I)c(C(=O)NCC(O)CO)c(I)c(C(=O)NCC(O)CO)c1I (stereo not drawn),11.9%,
CC(=O)OC(C)C[N+](C)(C)C (stereo not drawn),-1.07%,
Nc1c2c(nc3ccccc13)CCCC2O (stereo not drawn),13%,

SMILES,activity (max response),Potency
NS(=O)(=O)Cc1noc2ccccc12,1.85%,
CC(=O)c1ccc(OCC(=O)N2CCCCC2)cc1,7.54%,
CCCN(CCC)CCc1cccc2c1CC(=O)N2,8.18%,
COCCc1ccccn1,-6%,
CCCC(=O)O[C@]1(C(=O)CO)CC[C@H]2[C@@H]3CCC4=CC(=O)CC[C@]4(C)[C@H]3[C@@H](O)C[C@@]21C,-3.14%,
CCCCCCCCCCCCCCCCO,10.1%,
CN=C(N)NC(=O)Nc1c(C)cccc1C,-3.82%,
CN1[C@@H]2CC[C@H]1CC(OC(=O)c1c[nH]c3ccccc13)C2 (stereo partly drawn),-7.55%,
CCOc1ccc(C(=O)OCCN(CC)CC)cc1,-4.6%,
CCN(CC)S(=O)(=O)c1ccc(C(=O)O)cc1,-2.24%,
CN(C)C1CCN(C(=O)c2ccc(NC(=O)Nc3ccc(-c4nc(N5CCOCC5)nc(N5CCOCC5)n4)cc3)cc2)CC1,,251 nM (active)
O=c1[nH]cnc2nc[nH]c12,10.3%,
CC[N+](CC)(CC(=O)Nc1c(C)cccc1C)Cc1ccccc1,1.59%,
COc1cc(C=O)ccc1O,3.08%,
NC(=O)CCCCC1CCSS1 (stereo not drawn),9.98%,
COc1ccc(C(=O)NCc2ccc(OCCN(C)C)cc2)cc1OC,1.66%,
Clc1ccc2nsnc2c1NC1=NCCN1,-2.56% and -8.39%,
CCCCCCCC(=O)OCC(O)CO (stereo not drawn),-7.07%,
CCOc1ccccc1OCC1CNCCO1 (stereo not drawn),-0.481%,
OCCc1ccccc1,10.1%,
